High-throughput results as filed in PubChem BioAssay.
HCV inhibitor – qHTS Assay for Inhibitors of Hepatitis C Virus (HCV). Potency, µM (highest dose often 41.8 µM), inactives show at the highest dose activity change, negative = inhibition, most hits filed as inhibitors. 3.4% of 340,000 active. Huh7.5.1 HCVcc-Cre infection, luciferase reporter, 44 h; note: % is set by controls: 0 for no effect and ±100 for the full control effect
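Infectious HCVcc-Cre (~0.5 moi) was added to cells just after compound, with cells seeded 4 h earlier at 1,000 per well. Luciferase activity after 44 h culture reported infection; substrate was incubated 15 min at room temperature before reading.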
SARS PLP yeast – qHTS of Yeast-based Assay for SARS-CoV PLP | S. cerevisiae expressing SARS-CoV PLpro, growth rescue | Potency, µM (series often up to 32.9 µM), without a hit: top-dose activity, positive = growth rescue, hits mostly activators | 0.19% of 330,000 active | AID 485353, 2010; calls by dose curve; note: 0% is about no effect; nearly all actives have a fitted effect of over 55% in size
NS1 inh – qHTS Assay for Inhibitors of Influenza NS1 Protein Function | Potency, µM (series often up to 46.1 µM), for inactives: at the top dose activity, positive = more growth | 0.4% of 270,000 active; calls by dose curve; note: actives are rising curves; nearly all actives have a fitted effect of over 50% in size
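Compounds were scored for reversing the slow growth caused by influenza A NS1 in S. cerevisiae, measured by optical density at 600 nm. Assay medium contained 2% galactose at pH 6.0; NS1-free yeast of the same strain were the positive control.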
Pf growth 48h – Primary qHTS for delayed death inhibitors of the malarial parasite plastid, 48 hour incubation; 5.9% of 310,000 active; P. falciparum luciferase growth in erythrocytes, 48 h; Potency, µM (series often up to 28.7 µM), without a hit: top-dose activity change, negative = inhibition, most hits filed as inhibitors; note: % is set by controls: 0 for no effect and ±100 for the full control effect
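Here the parasites carry a stable luciferase gene and grow inside erythrocytes in Albumax-based RPMI medium with compound for one erythrocytic cycle. Activity is scored as loss of luminescent signal.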
AMA1-RON2 inh – qHTS for Inhibitors of AMA1-RON; Towards Development of Antimalarial Drug Lead: Primary Screen; Plasmodium falciparum AMA1 (3D7) - RON2 peptide interaction; Potency, µM (titrated, usually from 58.2 µM), for inactives: at the highest dose activity change, negative = inhibition, hits mostly inhibitors; AID 720542, 2013; AlphaScreen AMA1-biotinylated RON2 peptide binding; 0.2% of 360,000 active;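 note: 0% = vehicle wells and -100% = peptide control; nearly all actives have a fitted effect of over 45% in size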
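AMA1 (3D7) with his tag at 25 nM final met compounds first, then biotinylated RON2 peptide at 25 nM; detection used donor plus acceptor beads, 10 µg/mL apiece, read by AlphaScreen after 30 min at room temperature.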
Pf growth 96h – Primary qHTS for delayed death inhibitors of the malarial parasite plastid, 96 hour incubation; Potency, µM (highest dose often 28.7 µM), inactives show at the top dose activity change, negative = inhibition, actives largely listed as inhibitors; AID 504834, 2011; P. falciparum luciferase reporter growth, 96 h; 6.9% of 320,000 active; note: % is set by controls: 0 for no effect and ±100 for the full control effect
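Two-generation exposure (96 h) targets delayed-death phenotype. Reporter parasites carrying integrated firefly luciferase, in red cells at 2% hematocrit and 0.05% parasitemia final, kept at 37 C, 5% CO2; luminescence loss indicates inhibition.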
Starred values were filed as active, the others as inactive; ? = inconclusive; . = no result given; [ ] = another dose, or the depositor's remark. In the library only some 12% were active in any assay of this set; here they are far more common. Unless noted, calls come from the whole dose curve; as a rule, active = well fitted curve in the direction sought with a large enough effect; inconclusive = small, poorly fitted or top-dose-only effect, or another doubt; inactive = no such curve, though single readings can be large; an effect the other way counts as inactive or inconclusive. Potency is the fitted concentration of half-maximal effect.

SMILES | HCV inhibitor | SARS PLP yeast | NS1 inh | Pf growth 48h | AMA1-RON2 inh | Pf growth 96h
COc1ccc(/C=C2\CCC(C3CCCC3)C2=O)cc1 (stereo unspecified) | 18% | 0% | 0% | 225% | -3% | ?
COc1ccc(CN2CCN(C(=O)c3ccc(S(=O)(=O)N4CCCCCC4)cc3)CC2)cc1F | ? | 0% | . | 13µM* | -5% | ?
CC(C)n1cc(CN2CCCC(C(=O)Nc3cccc(-c4cc5ccccc5[nH]4)c3)C2)cn1 (stereo unspecified) | 11µM* | 3% | 25% | ? | ? | 9%
O=C(NC(=S)NCC1CCCO1)C(c1ccccc1)c1ccccc1 (stereo unspecified) | 3% | -6% | 18% | 0% | -1% | ?
Cc1sc2c(c1C)C(O)=C(C(=O)Nc1ccccc1)S(=O)(=O)N2C | 8% | -3% | -3% | -9% | -17% | ?
COc1cc(OCc2ccccc2)c(OC)c(OCc2ccccc2)c1 | 10µM* | . | . | . | 30% | .
Cc1cc(C)nc(N2CCCC(C(=O)Nc3nnc(C(C)(C)C)s3)C2)n1 (stereo unspecified) | ? | 0% | 3% | 13% | 7% | -28%
COC(=O)C[C@@H]1C=C[C@H](NC(=O)Nc2cc(F)ccc2F)[C@@H](CO)O1 | . | . | . | . | 0% | .
Cc1ccc(NC(=O)/C(C#N)=C/c2cc(C)n(-c3ccc(N4CCOCC4)c([N+](=O)[O-])c3)c2C)c(C)c1 | ? | -2% | 8% | ? | 0% | 12µM*
Cc1cc(S(=O)(=O)NCc2ccc(N3CCN(C)CC3)cc2)c(C)s1 | 9% | -3% | 0% | ? | 2% | 41%
O=C(NCc1cccnc1)c1cc(Sc2ccc(F)cc2F)nc2ccccc12 | 10µM* | 5% | -2% | ? | -15% | -19%
CCOc1ccc(S(=O)(=O)N2CCN(C(=O)c3cc(C4CC4)nn3-c3ccccc3)CC2)cc1 | ? | 2% | . | 4.7µM* | -6% | ?
CCc1ccc(OC)c(S(=O)(=O)Nc2ccc(Cc3ccncc3)cc2)c1 | 8.9µM* | -9% | -31% | ? | -6% | 22%
Cc1ccc(/C=C/C(=O)c2ccc(C)cc2)cc1 | 6% | -21% | -16% | 76% | 1% | 13%
CCC(=O)N(CCc1ccccc1)Cc1cc2cc(OC)ccc2[nH]c1=O | -4% | 2% | -66% | 2.1µM* | -9% | -8%
O=[N+]([O-])C1C(c2ccccc2)=NOC1c1ccccc1O (stereo unspecified) | 6% | -12% | -108% | 17% | 0% | ?
Cc1c(NC(=O)CN2C(=O)NC3(CCCCC3)C2=O)c(=O)n(-c2ccccc2)n1C | 21% | 1% | . | 14% | -12% | ?
CN(CC(=O)NCc1ccccc1F)S(=O)(=O)c1ccc(Cl)cc1 | 3% | -1% | -4% | 7% | 0% | -1%
COc1ccc(C(CNc2ccc(S(C)(=O)=O)cc2[N+](=O)[O-])N(C)C)cc1OC (stereo unspecified) | 4µM* | 2% | -4% | -15% | 54% | -10%
N#Cc1ccccc1Cn1cc(C(=O)c2cccs2)c2ccccc21 | -7% | 4% | -31% | 15µM* | -1% | 0%
COCCCN1CC(=O)N2C(c3ccc(C)cc3)c3[nH]c4ccccc4c3C[C@H]2C1=O (stereo partly specified) | 9% | 0% | 5% | ? | -20% | ?
COc1ccc(Cc2nnc(SCc3c(C)noc3C)n2C2CCCCC2)cc1OC | -10% | 6% | -3% | 9.3µM* | 14% | ?
CCN(C1CCCCC1)S(=O)(=O)c1ccc(S(=O)(=O)N2CCN(CCC#N)CC2)cc1 | -7% | -5% | -34% | ? | -4% | 6.6µM*
CCOCCCNC(=O)c1cc2c(=O)[nH]c3ccccc3c2s1 | -16% | -1% | -5% | ? | -5% | 0%
Cc1ccc(C(=O)CSc2nc3cc(S(=O)(=O)N4CCOCC4)ccc3o2)cc1 | ? | 5% | -3% | -16% | 7% | -6%
SMILES | HCV inhibitor | SARS PLP yeast | NS1 inh | Pf growth 48h | AMA1-RON2 inh | Pf growth 96h
COc1ccc(C=O)cc1CN1C(=O)c2ccccc2C1=O | 9% | 16% | -18% | ? | -2% | 0.15µM*
Cc1[nH]c2ccccc2c1C(=O)C(=O)N1CCCc2ccccc21 | -7% | -38% | -2% | ? | 8%[2.32 µM] | 10µM*
Cc1ccc(C(=O)NC2CCN(S(=O)(=O)c3ccccc3F)CC2)cc1 | 10% | -4% | 10% | -6% | 8% | 13µM*
CCNC(=S)N1CCc2cc(OC)c(OC)cc2C1COc1ccc(F)cc1 (stereo unspecified) | -8% | 0% | . | ? | -8% | 8.3µM*
Cc1ccc2c(c1)N(CC(=O)NCCC1=CCCCC1)C(=O)c1cccnc1O2 | -16% | -13% | -7% | ? | -29% | ?
N#Cc1ccc(OCC(=O)Nc2cc(S(=O)(=O)N3CCCCC3)ccc2N2CCCCC2)cc1 | ? | 18% | -2% | 1% | -11% | ?
O=C(NC(Cc1cccc(F)c1)C(=O)O)C1CCCCC1 (stereo unspecified) | 2.8µM* | 2% | . | 21% | -1% | 19%
CCN1CCN(C(=O)C2c3cc(OC)c(OC)cc3C(=O)N3CCc4ccccc4C23)CC1 (stereo unspecified) | 1% | 5% | -3% | -14% | 7% | -16%
Cc1nc2ccc(NS(=O)(=O)c3ccc(Br)cc3)cc2s1 | ? | -1% | . | -7% | -14% | ?
COc1ccc(C(=O)Nc2ccc(NC(=O)c3cccc(OC)c3)cn2)cc1 | ? | -1% | -5% | ? | 0% | -7%
CCC(=O)Nc1c2c(nc3c1CCC3)CCCC2 | 8% | -4% | -4% | 6% | 4% | 2.1µM*
Cc1cc(C)c2c(CCl)cc(=O)oc2c1 | 4% | -3% | -30% | 5% | 4% | 0%
Cc1ccc(-c2cc(C(=O)NCc3ccccn3)c3ccccc3n2)cc1C | ? | -15% | -9% | 8.3µM* | 114% | -8%
NS(=O)(=O)c1cccc(NS(=O)(=O)c2ccc(/C=C/C(=O)O)cc2)c1 | 28% | 3% | 5% | 2% | -6% | 25%
CCOC(=O)CN(C(=O)CSc1nnc(COc2ccc(OC)cc2)n1C)c1ccccc1 | 21% | 4% | -2% | ? | 29% | 12µM*
Cc1ccc(C(=O)COC(=O)CN2C(=O)C3C4CC(C(Br)C4Br)C3C2=O)cc1 (stereo unspecified) | 26% | -3% | 1% | 10% | -14% | ?
